According to PubChem BioAssay AID1159580 (chemical genetic matrix, 2015):
Values joined by “and” are separate entries in the source; they are usually repeats but may differ in a detail not shown here. Equal values may be shown once. About 2,000 (36%) of roughly 5,500 compounds were called active. Roughly 18% stayed inconclusive and do not appear here. Cut-off read from the data, not from the text of the source: active = normalized growth mostly below about 0.91 (no sharp cut-off); inconclusive = no clear call, values can overlap the other calls; inactive = mostly above about 0.92. The list shows a part of the results.

Test: chemical genetic growth profiling, strain panel (AID 1159580);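 note: tested at 20 µM; growth read once vehicle control cultures reached saturation at 30 °C; 1 = growth at the plate median or of vehicle wells; lower values mean less growth of the strain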
Conditions: growth OD

Measured: normalized growth

Nc1ccncc1
inactive: S. cerevisiae deletion strains, locus YJR075W, strain HOC1, hits give low values 1.03 and 1 | S. cerevisiae deletion strains, locus YKL009W, strain mrt4, hits give low values 1.03 | S. cerevisiae deletion strains, locus YKL068W, hits give low values 0.988 | S. cerevisiae deletion strains, locus YKL085W, strain MDH1 (second series), hits give low values 0.995 | S. cerevisiae deletion strains, locus YKL085W, strain MDH1, hits give low values 0.995 | S. cerevisiae deletion strains, locus YKL160W, strain elf1, hits give low values 0.994 | S. cerevisiae deletion strains, locus YKL190W, strain CNB1, hits give low values 1.01 | S. cerevisiae deletion strains, locus YKR001C, strain vps1, hits give low values 0.931 | S. cerevisiae deletion strains, locus YKR026C, strain gcn3, hits give low values 0.984 | S. cerevisiae deletion strains, locus YKR091W, strain srl3, hits give low values 0.987 | S. cerevisiae deletion strains, locus YLL001W, strain dnm1, hits give low values 0.981 | S. cerevisiae deletion strains, locus YLL026W, hits give low values 0.999 | S. cerevisiae deletion strains, locus YLL041C, strain sdh2, hits give low values 0.989 | S. cerevisiae deletion strains, locus YLR027C, strain aat2, hits give low values 0.994 | S. cerevisiae deletion strains, locus YLR039C, strain RIC1, hits give low values 1 | S. cerevisiae deletion strains, locus YLR058C, strain SHM2, hits give low values 1.02 | S. cerevisiae deletion strains, locus YLR102C, strain apc9, hits give low values 0.97 | S. cerevisiae deletion strains, locus YLR113W, strain HOG1, hits give low values 0.958 | S. cerevisiae deletion strains, locus YLR221C, strain rsa3, hits give low values 1 | S. cerevisiae deletion strains, locus YLR258W, strain gsy2, hits give low values 0.987 | S. cerevisiae deletion strains, locus YLR262C, strain YPT6 (second series), hits give low values 0.971 | S. cerevisiae deletion strains, locus YLR262C, strain YPT6, hits give low values 1.02 | S. cerevisiae deletion strains, locus YLR268W, strain sec22, hits give low values 0.921 | S. cerevisiae deletion strains, locus YLR320W, strain mms22, hits give low values 0.993 | S. cerevisiae deletion strains, locus YLR330W, strain CHS5, hits give low values 1.01 | S. cerevisiae deletion strains, locus YLR342W, strain FKS1 (second series), hits give low values 1.02 | S. cerevisiae deletion strains, locus YLR342W, strain FKS1, hits give low values 0.991 | S. cerevisiae deletion strains, locus YLR357W, strain rsc2, hits give low values 1.01 | S. cerevisiae deletion strains, locus YLR370C, strain arc18, hits give low values 0.997 | S. cerevisiae deletion strains, locus YLR371W, strain rom2, hits give low values 0.976 | S. cerevisiae deletion strains, locus YLR384C, strain iki3, hits give low values 0.994 | S. cerevisiae deletion strains, locus YLR418C, strain cdc73, hits give low values 0.935 | S. cerevisiae deletion strains, locus YML016C, strain PPZ1, hits give low values 1.02 | S. cerevisiae deletion strains, locus YML032C, strain rad52, hits give low values 0.957 | S. cerevisiae deletion strains, locus YML120C, strain ndi1, hits give low values 0.998 | S. cerevisiae deletion strains, locus YML124C, strain tub3, hits give low values 0.977 | S. cerevisiae deletion strains, locus YMR058W, strain fet3, hits give low values 1 | S. cerevisiae deletion strains, locus YMR078C, strain ctf18, hits give low values 0.958 | S. cerevisiae deletion strains, locus YMR125W, strain sto1, hits give low values 0.984 | S. cerevisiae deletion strains, locus YMR129W, hits give low values 0.993 | S. cerevisiae deletion strains, locus YMR205C, strain PFK2, hits give low values 0.999 | S. cerevisiae deletion strains, locus YMR223W, strain ubp8, hits give low values 0.977 | S. cerevisiae deletion strains, locus YMR231W, strain pep5, hits give low values 0.995 | S. cerevisiae deletion strains, locus YMR263W, strain SAP30, hits give low values 1.02 and 1.01 | S. cerevisiae deletion strains, locus YMR307W, strain GAS1, hits give low values 1.01 | S. cerevisiae deletion strains, locus YNL067W, strain RPL9B, hits give low values 1.01 | S. cerevisiae deletion strains, locus YNL071W, strain lat1, hits give low values 0.995 | S. cerevisiae deletion strains, locus YNL128W, strain TEP1, hits give low values 1.02 | S. cerevisiae deletion strains, locus YNL153C, strain GIM3, hits give low values 1.01 and 1 | S. cerevisiae deletion strains, locus YNL175C, strain NOP13, hits give low values 1 | S. cerevisiae deletion strains, locus YNL183C, strain NPR1, hits give low values 0.912 | S. cerevisiae deletion strains, locus YNL197C, strain WHI3, hits give low values 1.01 | S. cerevisiae deletion strains, locus YNL209W, strain ssb2, hits give low values 0.993 | S. cerevisiae deletion strains, locus YNL224C, strain SQS1, hits give low values 0.998 | S. cerevisiae deletion strains, locus YNL233W, strain BNI4, hits give low values 1 | S. cerevisiae deletion strains, locus YNL248C, strain rpa49, hits give low values 0.993 | S. cerevisiae deletion strains, locus YNL250W, strain rad50, hits give low values 0.978 | S. cerevisiae deletion strains, locus YNL271C, strain bni1, hits give low values 0.942 | S. cerevisiae deletion strains, locus YNL298W, strain CLA4, hits give low values 0.966 | S. cerevisiae deletion strains, locus YNL307C, strain MCK1, hits give low values 0.947 | S. cerevisiae deletion strains, locus YNL322C, strain KRE1 (second series), hits give low values 0.99 | S. cerevisiae deletion strains, locus YNL322C, strain KRE1, hits give low values 1.01 and 1.02 | S. cerevisiae deletion strains, locus YNR049C, strain mso1, hits give low values 0.99 | S. cerevisiae deletion strains, locus YNR052C, strain pop2, hits give low values 0.974 | S. cerevisiae deletion strains, locus YOL006C, strain TOP1, hits give low values 0.996 | S. cerevisiae deletion strains, locus YOL012C, strain htz1 1.65 | S. cerevisiae deletion strains, locus YOL147C, strain pex11, hits give low values 0.956 | S. cerevisiae deletion strains, locus YOR001W, strain rrp6, hits give low values 0.993 | S. cerevisiae deletion strains, locus YOR061W, strain CKA2, hits give low values 1.02 | S. cerevisiae deletion strains, locus YOR069W, strain VPS5, hits give low values 1.02 | S. cerevisiae deletion strains, locus YOR070C, strain gyp1, hits give low values 0.999 | S. cerevisiae deletion strains, locus YOR080W, strain dia2, hits give low values 0.99 | S. cerevisiae deletion strains, locus YOR083W, strain WHI5 (second series), hits give low values 0.998 | S. cerevisiae deletion strains, locus YOR083W, strain WHI5, hits give low values 1 | S. cerevisiae deletion strains, locus YOR106W, strain vam3, hits give low values 1.01 | S. cerevisiae deletion strains, locus YOR136W, strain idh2, hits give low values 0.974 | S. cerevisiae deletion strains, locus YOR144C, strain elg1, hits give low values 0.963 | S. cerevisiae deletion strains, locus YOR184W, strain ser1, hits give low values 0.904 | S. cerevisiae deletion strains, locus YOR231W, strain MKK1, hits give low values 0.968 | S. cerevisiae deletion strains, locus YOR265W, strain rbl2, hits give low values 0.991 | S. cerevisiae deletion strains, locus YOR270C, strain vph1, hits give low values 0.98 | S. cerevisiae deletion strains, locus YOR290C, strain snf2, hits give low values 1 | S. cerevisiae deletion strains, locus YOR316C, strain cot1, hits give low values 0.973 | S. cerevisiae deletion strains, locus YPL051W, strain arl3, hits give low values 0.988 | S. cerevisiae deletion strains, locus YPL055C, strain LGE1, hits give low values 1.07 | S. cerevisiae deletion strains, locus YPL078C, strain atp4, hits give low values 0.995 | S. cerevisiae deletion strains, locus YPL106C, strain sse1, hits give low values 1 | S. cerevisiae deletion strains, locus YPL240C, strain hsp82, hits give low values 0.983 | S. cerevisiae deletion strains, locus YPL241C, strain CIN2, hits give low values 1.01 | S. cerevisiae deletion strains, locus YPL256C, strain CLN2, hits give low values 0.946 | S. cerevisiae deletion strains, locus YPR119W, strain clb2, hits give low values 0.947 | S. cerevisiae deletion strains, locus YPR141C, strain kar3, hits give low values 0.99 | S. cerevisiae deletion strains, locus YPR163C, strain tif3, hits give low values 0.959 | S. cerevisiae deletion strains, locus YPR167C, strain met16, hits give low values 0.969 | S. cerevisiae deletion strains, strain wtn01, hits give low values 0.963 | S. cerevisiae strains, strain wild type, hits give low values 1.02
